# Measurements reported in PubChem BioAssay AID1259312 (Keith Lab, Institute of Cancer Science, University of …, 2017).
# The campaign covered roughly 4,500 compounds. About 200 (4.4%) were called active. The sample as a whole holds a higher share of actives than the screen did. A number with no mark means an inactive call.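 How the source made its calls: active means cell survival measured by absorbance rises more than 2.5-fold over infected cells without compound; inactive means the rest.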
# Experiment: survival after telomere uncapping, modulators, primary screen, cell-based (AID 1259312);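 further: virus expresses mutant telomerase RNA that uncaps telomeres and kills cells; compound added 2 days after infection so exposure lasts 3 days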
# Conditions: HCT116 + Ad-hTR-mut, MTT, 5 d; at 10 µM, active compounds read high
row,SMILES,fold change
1,c1ccc(-c2noc(CSc3nnnn3-c3ccccc3)n2)cc1,-1.1
2,COc1ccc(N/C=C(\C#N)C(N)=S)cc1OC,-3.68
3,O=C(O)CC1CCCCO1 (configuration not stated),-1.75
4,Cn1c(SC2CCOC2=O)nc2ccccc2c1=O (configuration not stated),-1.35
5,CC(C)(C)c1cc(C(C)(C)C)c(O)c(C(C)(C)C)c1,-1.04
6,Nn1c(-c2cccs2)nc2ccccc2c1=O,-1.03
7,CC1SC2(C(=O)Nc3ccccc32)N(c2cccc(Br)c2)C1=O (configuration not stated),-4.19
8,O=[N+]([O-])c1ccc2nc(CSc3nc4ccc(Br)cc4[nH]3)[nH]c2c1,3.33 (active)
9,N#CCN(CC#N)C(=O)c1ccco1,-1.86
10,Cc1nc2ccc3ccccc3c2s1,-2.18
11,NC(=O)CSc1nnc(SCC(N)=O)s1,-3.2
12,CCc1ccc(C(C2C(=O)CC(C)(C)CC2=O)C2C(=O)CC(C)(C)CC2=O)s1,-2.62
13,O=C(Nc1sc2c(c1C(=O)O)CCCCC2)c1cccs1,-1.49
14,CC(=O)C(C(C)=O)C(C(C)=O)C(C)=O,3.14 (active)
15,c1ccc(CC2=NCCN2)cc1,-1.2
16,O=C1CCC(=O)N1CCCCCCN1C(=O)CCC1=O,-1.37
17,O=C(Nc1ccccc1)Nc1snnc1C(=O)O,4.77 (active)
18,Cc1ccc(C)c(-c2c(C#N)c(N)nc3c2CCCCC3)c1,-1.2
19,S=c1n(CN2CCOCC2)nnn1C1CCCCC1,1.01
20,CCCCNC(=O)Cn1cc([N+](=O)[O-])cn1,-2.9
21,N#CCN(CC#N)C(=O)c1cccs1,4.34 (active)
22,O=S(=O)(Nc1ccc(S(=O)(=O)Nc2ccccc2Cl)cc1)c1ccc2c(c1)OCCO2,-1.07
23,CCn1c(-c2ccccc2)nn(CN2CCOCC2)c1=S,1.15

row,SMILES,fold change
1,Nc1nonc1C(=O)O,-1.12
2,CCCN1CC2=C(OC(N)=C(C#N)C2c2ccc(SC)cc2)/C(=C/c2ccc(SC)cc2)C1 (configuration not stated),5.06 (active)
3,CSCCC(C(=O)O)N1C(=O)/C(=C2/C(=O)N(C)c3ccccc32)SC1=S (configuration not stated),-1.54
4,Nc1nnc(SCC(=O)N2CCCC2)s1,1.32
5,COc1ccc(S(=O)(=O)N(CCO)C2CCCCC2)cc1,1.31
6,c1ccc(CC2COC(C3=N[C@@H](Cc4ccccc4)CO3)=N2)cc1 (some centres not stated),1.27
7,OCC1(O)OC[C@H](O)[C@@H](O)[C@@H]1O (some centres not stated),2.95 (active)
8,Cc1ccc(-c2nc(CSc3nccc(N)n3)cs2)cc1,-2.25
9,ClC(Cl)(Cl)C(c1ccc(Br)cc1)c1ccc(Br)cc1,3.49 (active)
10,O=C(NCCOC(=O)Nc1ccc(Cl)c(Cl)c1)Nc1ccc(Cl)c(Cl)c1,-1.04
11,CCCCCCCCCCCC(=O)Nc1nccs1,-1.36
12,CCS(=O)(=O)c1ccsc1S(=O)(=O)CC,-1.28
13,Brc1ccc(-c2csc(Nc3ccccc3)n2)cc1,-1.95
14,Fc1ccc(-c2csc(N3CCN(CCCN4c5ccccc5Sc5ccc(C(F)(F)F)cc54)CC3)n2)cc1,1.16
15,CCOC(=O)c1c(N)sc(C(=O)N2CCCCC2)c1C,-1.62
16,CCOC(=O)/C(C#N)=C(\C#N)C(=O)OCC,1.04
17,Clc1ccc(N=Cc2cccs2)cc1,1.21
18,O=C(NC1(C(=O)O)CCc2ccccc2C1)OCC1c2ccccc2-c2ccccc21 (configuration not stated),-1.79
19,Nc1nc(C=C(Cl)Cl)cs1,1.63
20,O=S(=O)(c1ccc(Cl)cc1)N1CCOC1C(Cl)(Cl)Cl (configuration not stated),-2.17
21,CC(Sc1nnc(Cc2ccccc2)n1C1CCCCC1)c1nc(N)nc(N2CCCc3ccccc32)n1 (configuration not stated),-1.7
22,Cc1cc2c(c(=O)o1)C(c1ccncc1)C(C#N)=C(N)O2 (configuration not stated),3.96 (active)
23,COc1ccc(-c2coc3ccc(OC4OC(COC(C)=O)C(OC(C)=O)C(OC(C)=O)C4OC(C)=O)c(OC(C)=O)c3c2=O)cc1 (configuration not stated),-1.42

row,SMILES,fold change
1,COc1ccc(S(=O)(=O)N2CC(C)CC(C)C2)cc1 (configuration not stated),3.34 (active)
2,CCc1sc(/C=C(/C#N)C(=O)OC(C)C)cc1Br,-3.71
3,Cc1nn(-c2ccccc2)c(Cl)c1N=Nc1c(C)nn(-c2ccccc2)c1Cl,-1.52
4,CC1NC(=O)N(C(C)(C)C)C(=O)C1Cl (configuration not stated),3.94 (active)
5,c1ccc(-c2nc(Sc3nc(-c4ccccc4)nc4ccccc34)c3ccccc3n2)cc1,-1.53
6,CC(C)OC(=O)/C(C#N)=C\c1cccn1C,-3.04
7,O=C(Nc1ccc(I)cc1)C1CC(=O)N(C2CCCCC2)C1 (configuration not stated),2.18
8,O=C(O)C1OC(O)C(O)C(O)C1O (configuration not stated),-2.05
9,Nc1ccc(Cn2ccnc2)cc1,-1.06
10,O=S(=O)(Nc1nc2ccccc2nc1N1CCOCC1)c1ccccc1,-1.42
11,CCSc1ccc(Sc2ccc(SCC)s2)s1,-1.05
12,Fc1ccc(-c2cnc3ccccc3n2)cc1,-2.09
13,Cc1[nH]nc2c1C1(C(=O)Nc3ccccc31)C(C#N)=C(N)O2 (configuration not stated),5.1 (active)
14,O=[N+]([O-])c1ccccc1Nc1ccccc1,1.12
15,Cc1ccc(C2C3=C(CC(C)(C)CC3=O)OC3=C2C(=O)CC(C)(C)C3)s1,-5.64
16,O=[N+]([O-])c1ccc(Cl)cc1NCCO,2.39
17,Cc1cc(C)c2c(c1)-c1c(ssc1=S)C(C)(C)N2C(=O)c1ccccc1,-2.03
18,O=C(CN1CCOCC1)Nc1nccs1,3.2 (active)
19,CCCN1CC=C2C(C#N)=C(N)C(C#N)(C#N)[C@H](c3ccsc3)[C@H]2C1,2.9 (active)
20,CN(Cc1cc([N+](=O)[O-])c(O)c2ncccc12)C1CCCCC1,3 (active)
21,Clc1ccc(Cl)c(N=Cc2cc3ccccc3nc2Cl)c1,1.49
